Here are results for 33 molecules from PMC9911399, “Two distinct binding modes provide the RNA-binding protein RbFox with extraordinary sequence specificity”.

Where a chain is given by its changes, count along the chain named. Over roughly 16,000 sequences, “ka relative to ugcaugu” has its median near 0.0091; the highest 2% begin near 0.032. For the sample, the highest values were picked, then their nearest neighbours and some sequences at random.

T1: RBFOX1 RRM (Homo sapiens, UniProt Q9NWB1 109-208)
T1 sequence: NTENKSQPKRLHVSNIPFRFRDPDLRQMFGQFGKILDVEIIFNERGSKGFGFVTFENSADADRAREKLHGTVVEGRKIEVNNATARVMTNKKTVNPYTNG

B1: GGCAGGC (DNA:RNA)
RNA: GGGAGACCGGAAUUCAGAUUGUCCGGCAGGCUUAAAUCCCGUCGUAGCCACCA
DNA 1: CAATCTGAATTCCGGTCTCCC
DNA 2: TGGTGGCTACGACGGGATT
B2: AAGCGUG (DNA:RNA)
RNA: B1 RNA with G25A, G26A, C27G, A28C, G30U, C31G
DNA 1: CAATCTGAATTCCGGTCTCCC
DNA 2: TGGTGGCTACGACGGGATT
B3: UUGAUCA (DNA:RNA)
RNA: B1 RNA with G25U, G26U, C27G, G29U, G30C, C31A
DNA 1: CAATCTGAATTCCGGTCTCCC
DNA 2: TGGTGGCTACGACGGGATT
B4: GGGCUGG (DNA:RNA)
RNA: B1 RNA with C27G, A28C, G29U, C31G
DNA 1: CAATCTGAATTCCGGTCTCCC
DNA 2: TGGTGGCTACGACGGGATT
B5: AACCGCC (DNA:RNA)
RNA: B1 RNA with G25A, G26A, A28C, G30C
DNA 1: CAATCTGAATTCCGGTCTCCC
DNA 2: TGGTGGCTACGACGGGATT
B6: UCGCAUG (DNA:RNA)
RNA: GGGAGACCGGAAUUCAGAUUGUCCUCGCAUGUUAAAUCCCGUCGUAGCCACCA
DNA 1: CAATCTGAATTCCGGTCTCCC
DNA 2: TGGTGGCTACGACGGGATT
B7: UCGCAUC (DNA:RNA)
RNA: B6 RNA with G31C
DNA 1: CAATCTGAATTCCGGTCTCCC
DNA 2: TGGTGGCTACGACGGGATT
B8: UCGCAUA (DNA:RNA)
RNA: B6 RNA with G31A
DNA 1: CAATCTGAATTCCGGTCTCCC
DNA 2: TGGTGGCTACGACGGGATT
B9: GUAAGUA (DNA:RNA)
RNA: B1 RNA with G26U, C27A, G30U, C31A
DNA 1: CAATCTGAATTCCGGTCTCCC
DNA 2: TGGTGGCTACGACGGGATT
B10: UCACAAA (DNA:RNA)
RNA: B6 RNA with G27A, U30A, G31A
DNA 1: CAATCTGAATTCCGGTCTCCC
DNA 2: TGGTGGCTACGACGGGATT
B11: GAGCAAA (DNA:RNA)
RNA: B6 RNA with U25G, C26A, U30A, G31A
DNA 1: CAATCTGAATTCCGGTCTCCC
DNA 2: TGGTGGCTACGACGGGATT
B12: CUUUGUC (DNA:RNA)
RNA: B1 RNA with G25C, G26U, C27U, A28U, G30U
DNA 1: CAATCTGAATTCCGGTCTCCC
DNA 2: TGGTGGCTACGACGGGATT
B13: AUCCCAA (DNA:RNA)
RNA: B1 RNA with G25A, G26U, A28C, G29C, G30A, C31A
DNA 1: CAATCTGAATTCCGGTCTCCC
DNA 2: TGGTGGCTACGACGGGATT
B14: GGAAUCG (DNA:RNA)
RNA: B1 RNA with C27A, G29U, G30C, C31G
DNA 1: CAATCTGAATTCCGGTCTCCC
DNA 2: TGGTGGCTACGACGGGATT
B15: GGGAUCG (DNA:RNA)
RNA: B1 RNA with C27G, G29U, G30C, C31G
DNA 1: CAATCTGAATTCCGGTCTCCC
DNA 2: TGGTGGCTACGACGGGATT
B16: GGGAUCC (DNA:RNA)
RNA: B1 RNA with C27G, G29U, G30C
DNA 1: CAATCTGAATTCCGGTCTCCC
DNA 2: TGGTGGCTACGACGGGATT
B17: GGAUCGU (DNA:RNA)
RNA: B1 RNA with C27A, A28U, G29C, C31U
DNA 1: CAATCTGAATTCCGGTCTCCC
DNA 2: TGGTGGCTACGACGGGATT
B18: GGAUCCG (DNA:RNA)
RNA: B1 RNA with C27A, A28U, G29C, G30C, C31G
DNA 1: CAATCTGAATTCCGGTCTCCC
DNA 2: TGGTGGCTACGACGGGATT
B19: CGGAUCA (DNA:RNA)
RNA: B1 RNA with G25C, C27G, G29U, G30C, C31A
DNA 1: CAATCTGAATTCCGGTCTCCC
DNA 2: TGGTGGCTACGACGGGATT
B20: CGGAUCG (DNA:RNA)
RNA: B1 RNA with G25C, C27G, G29U, G30C, C31G
DNA 1: CAATCTGAATTCCGGTCTCCC
DNA 2: TGGTGGCTACGACGGGATT
B21: GGAUUCA (DNA:RNA)
RNA: B1 RNA with C27A, A28U, G29U, G30C, C31A
DNA 1: CAATCTGAATTCCGGTCTCCC
DNA 2: TGGTGGCTACGACGGGATT
B22: GGGAUCA (DNA:RNA)
RNA: B1 RNA with C27G, G29U, G30C, C31A
DNA 1: CAATCTGAATTCCGGTCTCCC
DNA 2: TGGTGGCTACGACGGGATT
B23: UAUUAAG (DNA:RNA)
RNA: B6 RNA with C26A, G27U, C28U, U30A
DNA 1: CAATCTGAATTCCGGTCTCCC
DNA 2: TGGTGGCTACGACGGGATT
B24: UCGCAGA (DNA:RNA)
RNA: B6 RNA with U30G, G31A
DNA 1: CAATCTGAATTCCGGTCTCCC
DNA 2: TGGTGGCTACGACGGGATT
B25: AUACCGG (DNA:RNA)
RNA: B6 RNA with U25A, C26U, G27A, A29C, U30G
DNA 1: CAATCTGAATTCCGGTCTCCC
DNA 2: TGGTGGCTACGACGGGATT
B26: ACGUGUU (DNA:RNA)
RNA: B6 RNA with U25A, C28U, A29G, G31U
DNA 1: CAATCTGAATTCCGGTCTCCC
DNA 2: TGGTGGCTACGACGGGATT
B27: GCAGUUG (DNA:RNA)
RNA: B6 RNA with U25G, G27A, C28G, A29U
DNA 1: CAATCTGAATTCCGGTCTCCC
DNA 2: TGGTGGCTACGACGGGATT
B28: UGCCCGU (DNA:RNA)
RNA: B1 RNA with G25U, A28C, G29C, C31U
DNA 1: CAATCTGAATTCCGGTCTCCC
DNA 2: TGGTGGCTACGACGGGATT
B29: UGCUCGU (DNA:RNA)
RNA: B1 RNA with G25U, A28U, G29C, C31U
DNA 1: CAATCTGAATTCCGGTCTCCC
DNA 2: TGGTGGCTACGACGGGATT
B30: CUGCCCG (DNA:RNA)
RNA: B6 RNA with U25C, C26U, A29C, U30C
DNA 1: CAATCTGAATTCCGGTCTCCC
DNA 2: TGGTGGCTACGACGGGATT
B31: CUGCUCG (DNA:RNA)
RNA: B6 RNA with U25C, C26U, A29U, U30C
DNA 1: CAATCTGAATTCCGGTCTCCC
DNA 2: TGGTGGCTACGACGGGATT
B32: UCGUCGU (DNA:RNA)
RNA: B6 RNA with C28U, A29C, U30G, G31U
DNA 1: CAATCTGAATTCCGGTCTCCC
DNA 2: TGGTGGCTACGACGGGATT
B33: CUGUCCG (DNA:RNA)
RNA: B6 RNA with U25C, C26U, C28U, A29C, U30C
DNA 1: CAATCTGAATTCCGGTCTCCC
DNA 2: TGGTGGCTACGACGGGATT

The target of the assay is T1, RBFOX1 RRM. Briefly: EMSA; HiTS-Eq, 1 nM pool, 10 min; buffer printed only for the single-RNA assays: 10 mM Tris pH 7.5, 150 mM NaCl, 3.4 mM EDTA, 0.001% NP-40, 30 C. The note with it: tags: His6 N-terminal (pET28a); label: 5' 32P. The essentials:
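These values rest on relative association constants, computed from read-count changes of each RNA species versus the control reaction and normalised to the cognate motif. Reads came from free RNA recovered by 8% native PAGE after purified RbFox RRM (wild type or mutant) at increasing concentrations was equilibrated for 10 min in 50 µL with 1 nM of a 5′-radiolabelled pool with 7 randomized nucleotides and DNA-annealed flanks.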
In general terms: Mobility shift assays separate free from complexed probe on a gel.
On to B1, for which the binding signal is 0.0103 KA relative to UGCAUGU.

B2: the binding signal was 0.0169 KA relative to UGCAUGU.

As to B3, the binding signal is 0.0152 KA relative to UGCAUGU.

In the case of B4, the binding signal was 0.0301 KA relative to UGCAUGU.

Consider B5, for which the binding signal is 0.00718 KA relative to UGCAUGU.

In the case of B6, the binding signal is 0.809 KA relative to UGCAUGU.

In the case of B7, the binding signal is 0.0121 KA relative to UGCAUGU.

With B8, the binding signal is 0.00838 KA relative to UGCAUGU.

With B9, the binding signal was 0.00628 KA relative to UGCAUGU.

For the molecule B10, the binding signal was 0.00202 KA relative to UGCAUGU.

B11: the binding signal was 0.00616 KA relative to UGCAUGU.

As for B12, the binding signal is 0.0202 KA relative to UGCAUGU.

Regarding B13, the binding signal was 0.00187 KA relative to UGCAUGU.

For B14, the binding signal is 0.0216 KA relative to UGCAUGU.

For B15, the binding signal is 0.0449 KA relative to UGCAUGU.

For B16, the binding signal is 0.0157 KA relative to UGCAUGU.

Take B17: the binding signal was 0.0112 KA relative to UGCAUGU.

Consider B18, for which the binding signal was 0.00934 KA relative to UGCAUGU.

As for B19, the binding signal was 0.0199 KA relative to UGCAUGU.

For B20, the binding signal was 0.0358 KA relative to UGCAUGU.

For the molecule B21, the binding signal was 0.0122 KA relative to UGCAUGU.

Regarding B22, the binding signal is 0.0351 KA relative to UGCAUGU.

With B23, the binding signal was 0.0136 KA relative to UGCAUGU.

With B24, the binding signal is 0.013 KA relative to UGCAUGU.

Consider B25, for which the binding signal was 0.00158 KA relative to UGCAUGU.

In the case of B26, the binding signal is 0.0131 KA relative to UGCAUGU.

For the molecule B27, the binding signal was 0.0127 KA relative to UGCAUGU.

Consider B28, for which the binding signal was 0.0214 KA relative to UGCAUGU.

As for B29, the binding signal was 0.0359 KA relative to UGCAUGU.

Turning to B30, the binding signal was 0.0183 KA relative to UGCAUGU.

B31: the binding signal was 0.0406 KA relative to UGCAUGU.

In the case of B32, the binding signal is 0.0184 KA relative to UGCAUGU.

Consider B33, for which the binding signal was 0.0164 KA relative to UGCAUGU.
